# Results as given in ChEMBL document CHEMBL3988442, “University of Dundee, Small-Polar-MMV Screening Library” (2021).
# Screen size: about 53,000 compounds; about 900 (1.7%) showed an effect of 50% or more. The list comes from a sample in which strong results are over-represented; it also holds similar structures and randomly drawn compounds.
# Tested on: Mycobacterium tuberculosis
# Assay: Cornell - Phenotypic assay to identify agents that inhibit growth of Mycobacterium tuberculosis
# Format: functional
# Parameters: scale not given: direction of the effect not stated beside the values
# Conditions: 10 mM as filed; unlikely as a test dose
row,SMILES,Percent Effect
1,Cc1cc(NC2CCCN(Cc3ccc(F)cc3)C2)n2nc(C)cc2n1 (centres undefined),55.74%
2,CCc1ccc(CN(Cc2ccccc2)CC(C)CO)nc1 (centres undefined),46.77%
3,CCOc1cc(C(=O)N2CCCC(c3noc(C)n3)C2)ccc1OC (centres undefined),13.87%
4,Cn1ccc(C2CCCCCN2C(=O)c2cccnc2)n1 (centres undefined),-55.79%
5,NC(=O)C1=NN2C(=NS(=O)(=O)c3ccccc32)N1,18.26%
6,O=C(Nc1cccn(Cc2ccc(F)cc2)c1=O)c1cnc[nH]1,15.84%
7,CC(C)c1cc(CN2CCNCC2)no1,107.4%
8,Oc1cc(C2CCCN(Cc3cccs3)C2)nc(-c2ccccn2)n1 (centres undefined),76.98%
9,COCC(=O)N1CCCCC1c1nc(CN(C)C(C)=O)cc(N(C)C)n1 (centres undefined),-40.24%
10,CC(C)CNc1nc(C(=O)/N=c2\[nH]nc(C(C)(C)C)s2)cs1,4.379%
11,COc1ccc(-c2cc(C(=O)NCCC(C)C)n(C)n2)cc1,20.81%
12,O=C(O)C(F)(F)F.c1coc(CN2CCc3nnc(COc4cncnc4)n3CC2)c1,21.79%
13,CC(C)c1noc(CCCC(=O)Nc2cccc(F)c2)n1,-20.44%
14,Cc1cc2nc(C(C)C)cc(N3CCN(c4ccc(O)cc4)CC3)n2n1,103.7%
15,OC1CN(c2nc3c(C(F)(F)F)cccc3s2)C1,-37.29%
16,Cc1nn2c(N3CCC(C(N)=O)CC3)cc(-c3ccccc3)nc2c1C,21.25%
17,CN1C[C@@H](N)C[C@H]1C(=O)N1CCC(Cc2ccc(F)cc2)CC1,-16.49%
18,Cc1nn(C)c2nc(N(Cc3cnn(C)c3)C3CCCCC3)sc12,56.52%
19,COCc1nc(CNc2cccc(-c3ncon3)c2)cs1,-0.7134%
20,Cc1ccc(-c2cc(N)c(=O)n(CC(=O)NC3CCCCC3)n2)s1,21.23%
21,CCc1ccccc1-n1nnc(C(=O)O)c1-c1ccccn1,8.629%
22,CC(C)c1cc(C(=O)O)nc2[nH]c(=O)[nH]c(=O)c12,12.95%
23,CC(C)Nc1oc(-c2ccc(S(=O)(=O)N(C)C)o2)nc1C#N,-45.52%
24,O=C(O)C(F)(F)F.O=C1COC2(COCCN(Cc3ccsc3)C2)CN1c1ccoc1 (centres undefined),-47.88%
25,Cc1nn(CCO)c(C)c1CNC1CCCCc2ccccc21 (centres undefined),11.7%
26,Cc1cc(C)n(CC(=O)N2CCCCC2CCN(C)C)c(=O)n1 (centres undefined),19.58%
27,Cc1cc(-c2ccnn2C)nc(C2CCCN(S(C)(=O)=O)C2)n1 (centres undefined),51.61%
28,Cn1cc(N2CCCC(SCc3nc(C4CC4)no3)C2=O)cn1 (centres undefined),-5.692%
29,CN(C)CCN1C(=O)CCC12CCN(C(=O)c1cccnc1)CC2.O=C(O)C(F)(F)F.O=C(O)C(F)(F)F,1.557%
